Results taken from PubChem BioAssay AID651789 (National Center for Advancing Translational Sciences (NCATS), 2012).
Inconclusive results are not listed. Entries that show only a call come without a potency. The source made the active and inactive calls. Calls come from the whole dose curve; as a rule, active = well fitted inhibition curve with a large enough effect; inconclusive = small, poorly fitted or top-dose-only effect; inactive = no such curve, though single readings can be large or run the other way.

Experiment: Acumen qHTS Assay for Inhibitors of the mTORC1 Signaling Pathway in WT MEF Cells: Hit Validation; note: nearly all actives have a fitted effect of over 60% in size
Settings: Acumen imaging; series mostly up to 37.3 µM
Outline: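 Read-out is immunofluorescent phospho-rpS6 (Ser235/236) normalised to PI-stained cell number, reported as % active cells using a 7.5 nM rapamycin threshold. Cells: WT or Tsc2-/-, p53-/- MEFs, compound-exposed 24 h at 37C; PI count also tracks viability.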
Potency is the fitted concentration of half-maximal effect.

Row | Compound | Potency
1 | CCCCn1c(=N)n(CCOc2ccccc2OC)c2ccccc21 | 11.7 µM (active)
2 | O=C(Nc1ccc2oc(-c3ccc4ccccc4c3)nc2c1)c1cc(Br)ccc1Cl | 13.1 µM (active)
3 | Cc1ccc(CN2C(=O)C(=O)c3cc(Br)cc(C)c32)cc1 | inactive
4 | COc1ccccc1N1CCN(Cc2cc(COC(C)C)c3cccnc3c2O)CC1 | 2.93 µM (active)
5 | COc1ccccc1-c1noc(CSc2nc3ccc(C)cc3[nH]2)n1 | inactive
6 | O=C(CCCn1c(=O)c2ccccc2n(Cc2cccc(Cl)c2)c1=O)NCCc1ccc(Cl)cc1 | inactive
7 | O=C(CCCn1ccc2cc(S(=O)(=O)N3CCCC3)ccc21)NCc1ccc(Cl)cc1 | inactive
8 | CCS(=O)(=O)c1ncc(Cl)c(C(=O)N2CCN(c3ccc(OC)cc3)CC2)n1 | 10.4 µM (active)
9 | O=C(/C=C/c1ccco1)Nc1ccc(Cl)c(-c2nc3cc(Cl)ccc3o2)c1 | inactive
10 | Cc1ccc(NC(=O)CSc2ncc3c(n2)-c2ccccc2N(C)S3(=O)=O)c(Cl)c1 | inactive
11 | CCCCN1C(=O)C(O)(c2c(C)[nH]c3ccccc23)c2cc(Br)ccc21 (stereo not given) | inactive
12 | CCS(=O)(=O)c1ncc(Cl)c(C(=O)NCc2ccccc2)n1 | 3.29 µM (active)
13 | O=C(CS(=O)(=O)c1cccc2nsnc12)NCc1ccc(Cl)cc1 | inactive
14 | Cc1c(C(=O)Nc2ccc(F)cc2F)nnn1-c1ccccc1Br | inactive
15 | COc1ccc(CCNC(=O)c2ccc3c(c2)N(Cc2ccccc2)CCS3)cc1OC | inactive
16 | COc1ccc(-c2nc(C)c(CCNC(=O)c3ccccc3Br)s2)cc1OC | inactive
17 | CC(=O)N1CCCc2cc(S(=O)(=O)N(Cc3ccccc3)C(C)C)ccc21 | inactive
18 | Cc1cccc(NC(=O)c2c(NC(=O)C(F)(F)F)sc3c2CCCCC3)c1 | inactive
19 | COc1cc(CNc2ccc3c(c2)ncn3C(C)C)cc(OC)c1OC | inactive
20 | CN1CCN(C2(CNC(=O)COc3ccc(C(C)(C)C)cc3)CCCCC2)CC1 | inactive

Row | Compound | Potency
21 | O=C(NCCSc1c(-c2ccc(F)cc2)[nH]c2ccccc12)c1ccc(S(=O)(=O)N2CCOCC2)cc1 | inactive
22 | CC1C(=O)N2CCCc3cc(S(=O)(=O)Nc4ccc(Br)cc4F)cc1c32 (stereo not given) | 2.07 µM (active)
23 | NC(=O)c1ccc(-c2nc(-c3ccc4c(c3)OCO4)c(-c3ccccn3)[nH]2)cc1 | inactive
24 | COc1cccc(-c2cc(C(=O)Nc3cnn(Cc4ccc(Cl)cc4Cl)c3)no2)c1 | inactive
25 | Cc1cccc(NC(=O)c2c(N)sc3c2CCC(C)C3)c1 (stereo not given) | inactive
26 | CCc1nn(CC(=O)NCc2ccccc2Cl)c(=O)c2cccn12 | inactive
27 | Cc1cccn2c(Nc3ccccc3)c(-c3cccs3)nc12 | inactive
28 | CCc1ccc(CN(Cc2ccco2)C(=O)c2cc(-c3ccc(C)c(F)c3)on2)cc1 | inactive
29 | COc1ccc(NC(=O)CSc2c3c(nc4ccccc24)CCC3)c(OC)c1 | inactive
30 | Cc1ccc(-c2nn(C)c(=O)c3ccccc23)cc1S(=O)(=O)NCCCN(C)C | inactive
31 | CCOC(=O)c1c(NC(=O)c2nc(S(C)(=O)=O)ncc2Cl)sc(C(C)=O)c1C | 2.07 µM (active)
32 | CCn1c(CC2C(=O)N(C)c3ccc(Br)cc32)nc2ccccc2c1=O (stereo not given) | inactive
33 | CCCSc1ncc(Cl)c(C(=O)Nc2ccc(S(=O)(=O)N3CCCCC3C)cc2)n1 (stereo not given) | inactive
34 | COc1ccc(-c2noc(CSc3nc(N)cc(=O)[nH]3)n2)cc1 | inactive
35 | CCCSc1oc(-c2ccco2)nc1S(=O)(=O)c1ccc(Br)cc1 | inactive
36 | CCCCNC(=O)CSc1nc2nc(C)c(Cc3ccccc3C)c(C)n2n1 | inactive
37 | O=S(=O)(c1ccccc1)n1nc(-c2ccc(Cl)cc2)nc1NCc1ccccc1 | inactive
38 | CCOc1ccc(S(=O)(=O)Nc2ccc(OC)c(Cl)c2)c2cccnc12 | inactive
39 | CCC1=Nc2cc(C(=O)NC3CCCC3)ccc2Sc2ccc(Br)cc21 | 1.85 µM (active)
40 | Cc1ccc(NC(=O)c2c(C)oc3ccc(O)c(CN(C)Cc4ccccc4)c23)c(C)c1 | inactive
